PGC1a acetyl inh = PGC1a acetylation modulation, inhibitor mode | hit rate 0.17% among 350,000 | AID 651687 | U2OS PGC1a acetylation, AlphaScreen anti-acetyl-lysine; with virally co-expressed GCN5 acetyltransferase | inhibition, % at 15.6 µM;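 active means every replicate shows inhibition of at least 40%; inconclusive means mean inhibition at least 40% but some replicate below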
rRNA inh HTS = inhibits bacterial ribosomal RNA function over humanized ribosomes | E. coli WT GFP vs humanized-ribosome RFP mutants, fluorescence, 24 h; hits give low values; DMSO median 0, no signal -100 | AID 720706 | GFP signal change (wild-type ribosome), % (no concentration beside the values) | hit rate 1.6% among 350,000;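 active means significant combined selectivity score with lowered wild-type GFP, culture density cut under 30%, mutant RFP and density less affected; inactive means any of these conditions unmet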
PAX8 inh HTS = lowers PAX8-driven luciferase in RMG-I cells; RMG-I TPO-luciferase reporter, SteadyGlo, 24 h; inhibition, % at 12.6 µM; hit rate 1.2% among 360,000;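 active means mean replicate inhibition at least 60% with every replicate also reaching 60%; inconclusive means only one of the two criteria is met; inactive means mean below 60% and not all replicates reaching 60%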;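 further: luciferase light reporting Pax8 driven TPO promoter activity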
LGR2 antag = blocks bursicon-induced cAMP signaling via Drosophila LGR2; HEK293 LGR2, CRE-luciferase, bursicon-stimulated, 4 h; inhibition, % at 9.99 µM; hit rate 0.35% among 380,000;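 active means drop in luminescence signal, shown as inhibition above about 50% in the replicate tests, limit read from the data, passing the limit was not always enough; inconclusive means probably only some replicates passing the limit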;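 further: agonist challenge used bursicon conditioned medium at about half maximal strength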
EWS-Fli inh = inhibitors of EWS/Fli oncoprotein transcriptional activity; A673 NR0B1-luciferase reporter, viability-normalised; inhibition, % at 12.6 µM; hit rate 0.67% among 350,000;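 active means mean inhibition of at least 50% after viability correction, with every replicate also passing that limit; inconclusive means mean reaches 50% but only one of two replicates passes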;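 further: firefly luciferase signal divided by Alamar Blue viability fluorescence both relative to DMSO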
SIRT5 inh = blocks human SIRT5 desuccinylation of peptide; Q9NXA8; Purified SirT5, succinyl-peptide AMC, trypsin-coupled fluorescence; inhibition, % at 15 µM; hit rate 1.1% among 330,000; AID 652115; in the data active means inhibition above about 15%; inconclusive means no clear call, values can overlap the other calls
Target sequence (Q9NXA8 whole entry, looked up): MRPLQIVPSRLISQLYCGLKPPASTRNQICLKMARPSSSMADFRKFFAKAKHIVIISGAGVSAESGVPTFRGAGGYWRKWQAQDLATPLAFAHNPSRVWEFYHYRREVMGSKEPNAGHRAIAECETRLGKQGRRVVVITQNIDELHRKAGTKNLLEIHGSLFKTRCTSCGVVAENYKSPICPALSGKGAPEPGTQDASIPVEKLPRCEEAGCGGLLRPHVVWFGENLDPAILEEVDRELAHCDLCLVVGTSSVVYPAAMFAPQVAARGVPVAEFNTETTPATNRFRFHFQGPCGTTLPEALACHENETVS
A number is an active result; 0 = inactive; ? = inconclusive; - = no result shown. This is a sample that favours compounds with a hit; in the whole collection about 3.4% have one here.

SMILES	PGC1a acetyl inh	rRNA inh HTS	PAX8 inh HTS	LGR2 antag	EWS-Fli inh	SIRT5 inh
CCCN1[C@@H]2c3ccc(-c4cccnc4)c(=O)n3C[C@H]1[C@H](CO)[C@H]2C(=O)NC1CCCC1	0	0	-	0	0	0
O=C(N/N=C/c1ccc(Br)cc1)c1ccccc1-n1cccc1	0	-41	-	0	0	0
Cc1cc(C(=O)N2CCN(Cc3ccccc3)CC2)ccc1[N+](=O)[O-]	-	0	0	0	0	0
CCN(CC)Cc1c(C(=O)N/N=C/c2ccc(C)o2)nnn1-c1nonc1N	0	0	0	0	0	85
C[C@H](CO)N1C[C@H](C)[C@@H](CN(C)C(=O)Nc2ccc(F)cc2)Oc2cc(/C=C/c3ccccc3)ccc2S1(=O)=O	0	0	-	0	0	16
OCCCNc1cc(-c2ccnc(Nc3cccc(Cl)c3)n2)ccn1	-	-20	98	102	0	0
O=C(CSc1n[nH]c(=O)n1Cc1ccco1)Nc1ccccc1	0	0	0	0	0	15
NC(=S)N=Nc1c(O)n(CCCl)c2ccccc12	0	0	0	0	0	19
Cc1cccc(COCC(Cc2ccccc2)N2CCN(C(=O)c3cccc(Cl)c3)CCC2=O)c1 (stereo not given)	-	0	0	0	0	-
C[C@@H]1ON(C)[C@H]2C[C@H]3c4[nH]c5c(-c6cccc(F)c6)cccc5c4CCN3C(=O)[C@@H]12	-	0	0	0	0	0
OCCOCCn1c(C(CO)Nc2nc(-c3ccccc3Br)cs2)nc2ccccc21 (stereo not given)	0	0	0	0	0	23
Cc1ccc(CS(=O)(=O)c2ncc(Cl)c(C(=O)Nc3nnc(C(C)C)s3)n2)cc1	-	0	0	0	69.8	0
Fc1ccc(-n2nnc(-c3cccnc3)n2)cc1	0	0	0	0	0	-
C[C@@H]1CN([C@H](C)CO)C(=O)c2cc(NS(=O)(=O)c3ccc(Cl)cc3)ccc2O[C@@H](C)CCCCO[C@H]1CN(C)C(=O)Nc1ccc(F)cc1	0	0	67	0	0	0
CC(=O)[C@@]1(O)Cc2c(O)c3c(c(O)c2[C@H](O[C@H]2C[C@H](N)[C@H](O)[C@H](C)O2)C1)C(=O)c1ccccc1C3=O	-	0	104	98	59	0
O=C(CN1CCC(n2nnc3cc(F)ccc32)CC1)N1CCc2ccccc2C1	0	-23	-	0	0	0
C[C@H]1CN([C@@H](C)CO)C(=O)c2cc(-c3ccc(C#N)cc3)cnc2O[C@H]1CN(C)C(=O)c1ccccc1	0	0	-	0	0	0
O=C1CCCN1CCCNC(=S)Nc1ccccc1	0	0	0	0	0	0
CO[C@@H]1CN(C)C(=O)c2cc(NS(C)(=O)=O)ccc2OC[C@@H](C)N(Cc2ccccc2)C[C@@H]1C	0	0	0	0	0	0
CN(C)c1ccc(Sc2ccc3nc(N)nc(N)c3c2)cc1	46	0	0	0	0	0
Cc1c(/C(O)=C2/C(=O)C(=O)N(Cc3cccnc3)C2c2ccccn2)cnn1-c1ccccc1 (stereo not given)	0	0	0	87	0	0
Nc1cccc2nsnc12	0	0	0	0	0	0
COc1ccc2c3c([nH]c2c1)[C@H](CO)N(C(=O)c1ccc(F)cc1)CC31CN(C(=O)Nc2ccc(F)cc2)C1	0	0	-	0	0	-
CCS(=O)(=O)NCC[C@@H]1CC[C@@H](NC(=O)C2CCC2)[C@@H](CO)O1	0	0	0	0	0	0
N#CCCN1CCN(C(=S)c2ccc(-c3ccc(Cl)cc3)o2)CC1	0	-28	-	0	-	0
SMILES	PGC1a acetyl inh	rRNA inh HTS	PAX8 inh HTS	LGR2 antag	EWS-Fli inh	SIRT5 inh
COC(=O)CCC(=O)Nc1cc(Cl)cc(Cl)c1	0	0	70	0	0	0
Cc1noc(C)c1S(=O)(=O)Nc1ccccc1Cl	0	0	0	0	0	0
COc1ccc(CONc2ncnc3nonc23)cc1[N+](=O)[O-]	-	-25	0	0	0	0
COc1ccc(F)cc1-c1cc(NC=O)c2ncc(-c3cccc(C(=O)N(C)C)c3)n2c1	-	0	68	0	0	-
Cn1c(=O)c(C(=O)NNC(=O)c2ccc(Br)cc2)c(O)c2ccccc21	-	0	64	0	0	0
Cc1ccc(NN2C(=O)C=C(c3ccccc3)C2=O)cc1	0	0	0	0	63	0
CN1CCCN(c2ncnc3scc(-c4ccc(F)cc4)c23)CC1	-	0	0	0	0	0
CCCNC(=O)C[C@H]1CC[C@@H]2[C@H](COc3ccc(NC(=O)c4ccc5c(c4)OCO5)cc3C(=O)N2C)O1	0	0	0	0	0	0
CCc1ccc(C(=O)Nc2nc3ccccc3[nH]2)cc1	-	0	76	92	75	0
C[C@H](CO)N1C[C@H](C)[C@H](CN(C)C(=O)c2cccc(F)c2)Oc2cc(C#CC3CCCC3)ccc2S1(=O)=O	0	0	-	0	0	-
C#Cc1cccc(C(=O)N2CCCC(Nc3cccc(F)c3)C2)c1 (stereo not given)	-	-33.1	-	0	0	0
C[C@H](CO)N1C[C@H](C)[C@@H](CN(C)C(=O)Nc2ccc(C(F)(F)F)cc2)OCCCC[C@H](C)Oc2ccc(NS(=O)(=O)c3ccc(Cl)cc3)cc2C1=O	0	0	69.3	0	0	0
C[C@@H]1CN([C@@H](C)CO)C(=O)c2cc(-c3cccc(F)c3)cnc2O[C@H]1CN(C)Cc1cccnc1	0	0	-	0	0	0
O=C(Nc1cccc(NC(=O)c2cccs2)c1)c1ccc2c(c1)OCO2	-	-33.9	0	0	0	0
C[C@H](NC(=O)[C@H](Cc1ccccc1)n1c(=O)[nH]c2ccccc2c1=O)C(=O)N1CCC(C(=O)O)CC1	0	0	-	0	0	15
CC(=O)N1N=C(c2cccc(NS(C)(=O)=O)c2)CC1c1cccs1 (stereo not given)	0	0	0	0	0	23.1
Cc1cc(Cl)n2nc(C)c(-c3ccc(Cl)cc3)c2n1	0	-	81	-	0	0
N#CC(C#N)=C1C=CC=CN1/C(=C\c1ccco1)C(=O)c1ccc(-c2ccccc2)cc1	-	-	92	0	-	-
O=C(C[C@@H]1CC[C@@H]2[C@H](COC[C@@H](O)CN2Cc2ccc(F)cc2)O1)N1CCc2ccccc2C1	0	0	0	0	0	0
